The source of these data is PubChem BioAssay AID1347416 (National Center for Advancing Translational Sciences (NCATS), 2020).

Out of some 4,100 compounds screened, about 1,600 (39%) were called active. Not shown: some 25% with an inconclusive outcome. Calls follow the shape of the dose curve; as a rule, active = well fitted inhibition curve with a large enough effect; inconclusive = small, poorly fitted or top-dose-only effect; inactive = no such curve, though single readings can be large or run the other way. Some of the results follow.
Potency is read from the fitted curve at half-maximal effect.

The experiment can be described thus: qHTS Validation assay for Inhibitors of Plasmodium falciparum Dd2 growth in vitro. Also: nearly all actives have a fitted effect of over 70% in size. The following applies: P. falciparum Dd2 in RBCs, SYBR Green growth, 72 h; series mostly up to 28.7 µM. In outline: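 P. falciparum Dd2-infected red blood cells (2.5% hematocrit, 0.3% parasitemia) grown 72 h at 37 °C under 5% O2 with compounds in a titration, 29 uM to 0.5 nM final. Growth read as SYBR Green-1 fluorescence after ~16 h lysis; artesunate 300 nM as positive control.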
Background: Quantitative high-throughput screening tests each substance at several concentrations.
Take `CCC1=Nc2cc(C(=O)NCc3ccco3)ccc2Sc2ccc(C)cc21`: the Potency was 8.41 µM (active).

Regarding `COc1ccc(CCN(C)C(=S)Nc2cccc(C)c2)cc1OC`, the Potency is 2.11 µM (active).

For the compound `O=c1cc(-c2ccncc2)oc2c(-c3cccc(CO)c3)nccc12`, the Potency entry is “inactive”.

On to `COCC1CN(C)CC12CCN(C(=O)CC1=CCCCC1)CC2` (stereo not drawn), for which the Potency result is “inactive”.

As for `CS(=O)(=O)N1CCC(C2CCN(C(=O)Cc3ccc(Cl)cc3)C2)CC1` (stereo not drawn), the Potency result was “inactive”.

Consider `CC1CCCCN1CCCNC(=O)c1ccc2c(c1)sc1nc(-c3ccc(F)cc3)cn12` (stereo not drawn), for which the Potency was 1.88 µM (active).

Turning to `COc1ccc(NC(=O)CSc2nc(-c3ccc(OC)cc3)[nH]c2-c2ccc(F)cc2)cc1`, the Potency result was “inactive”.

With `COc1cc(Cc2cnc(N)nc2N)cc(OC)c1OC`, the Potency entry is “inactive”.

Turning to `CCCCCCSc1ccc([C@@H]2[C@H]3C(=O)N(CC)C(=O)[C@H]3[C@]3(C(=O)OC)CCCCN23)cc1OC`, the Potency is 15 µM (active).

Take `COc1ccccc1CNC(=O)[C@@H](C)C1CC[C@@]2(C)CC[C@H](NC(=O)c3cncnc3)[C@@H](C)[C@@H]2[C@H]1O` (stereo partly drawn): the Potency is 2.37 µM (active).

For `COc1ccc(CNCC(O)(c2ccc(Cl)cc2)c2ccc(Cl)cc2)cc1`, the Potency was 1.5 µM (active).

With `Cc1cccc(Nc2cc(C)c3c(O)cccc3n2)c1C`, the Potency is 4.73 µM (active).

Take `O=C(NC(c1ccccc1)c1cc(Cl)c2cccnc2c1O)c1cccnc1` (stereo not drawn): the Potency is 7.5 µM (active).

In the case of `O=C([C@@H]1C[C@H](Oc2ccccc2)CN1C(=O)c1cc2ccccc2[nH]1)N1CCCC1`, the Potency entry is “inactive”.

In the case of `Cc1cccc(CNC(=O)Cn2nc(C)c3nn(-c4ccc(Cl)cc4)c(C)c3c2=O)c1`, the Potency result is “inactive”.

With `O=C(Nc1ccc(C(F)(F)F)cc1)N1CCN(c2ccnc3cc(Cl)ccc23)CC1`, the Potency was 5.31 µM (active).

Consider `CCn1ncc(N2CCC(NC(=O)COc3ccc(F)cc3)CC2)cc1=O`, for which the Potency result is “inactive”.

`Cc1ccc(C2Cn3nnc(-c4noc(CNC(=O)c5ccccc5)n4)c3CO2)cc1` (stereo not drawn): the Potency result was “inactive”.

Turning to `Cc1cccc(NC2=C/C(=N/S(=O)(=O)c3cccs3)c3ccccc3C2=O)c1`, the Potency was 0.168 µM (active).

Regarding `O=C(N[C@H]1C[C@H]2C(=O)NC[C@@H](CCC(=O)N3CCN(c4ccccc4)CC3)N2C1)C1CC1`, the Potency entry was “inactive”.

Take `COc1ccc(C(O)(CCC(C)C)C(CN2CCOCC2)c2ccc(Cl)cc2)cc1` (stereo not drawn): the Potency is 6.68 µM (active).

For the compound `CCN1CCN(c2cc(C)c3cc(NC(=O)c4cc(OC)cc(OC)c4)ccc3n2)CC1`, the Potency was 3.35 µM (active).

For `Nc1nc(-c2ccccn2)nc(N)c1Cc1ccccc1F`, the Potency is 13.3 µM (active).

As to `COc1ccc(NC(=O)c2ccc3c(c2)NC(C)(COCC2CC2)CO3)cn1` (stereo not drawn), the Potency result was “inactive”.

Take `OC(CNC1CCCc2ccccc21)COc1c(Cl)cccc1Cl` (stereo not drawn): the Potency is 1.68 µM (active).

Take `COc1ccc(C)cc1NC(=O)N1CCCC2(C1)Nc1cccnc1NC2=NC1CCCC1` (stereo not drawn): the Potency was 6.68 µM (active).

In the case of `CCN1Cc2nc(OC)c(CNC(=O)C(C)n3cc(C)cn3)cc2C1=O` (stereo not drawn), the Potency entry is “inactive”.

In the case of `COC[C@@H]1CN(C(=O)c2cccc(OC(F)(F)F)c2)C[C@H]1C(N)=O`, the Potency entry is “inactive”.

For `Cc1cc(OC(C)C(=O)NCCc2c[nH]c3ccccc23)c2c(C)cc(=O)oc2c1` (stereo not drawn), the Potency was 2.66 µM (active).

Take `CCOC(=O)c1c(C)[nH]c(C)c1S(=O)(=O)N1CCCC(C(=O)N2CCN(c3cc(C)ccc3C)CC2)C1` (stereo not drawn): the Potency entry is “inactive”.

As to `Cc1noc2c(NC3CCN(C)CC3)cc(-c3cccc(C(F)(F)F)c3)nc12`, the Potency is 13.7 µM (active).

As for `FC(F)(F)c1cnc(N2CCCN(C(=S)Nc3ccccc3)CC2)c(Cl)c1`, the Potency is 4.73 µM (active).

As to `COc1ccc(S(=O)(=O)N(C)C)cc1NC(C)C(=O)Nc1cccc(C#N)c1` (stereo not drawn), the Potency is 6.68 µM (active).

Take `N=c1n(N)c2ccccc2n1CC(=O)c1ccc(Br)cc1`: the Potency result is “inactive”.

In the case of `CCO[C@@H]1OC(C(=O)N2CCN(Cc3ccc4c(c3)OCO4)CC2)=C[C@H](c2cn(C(C)=O)c3ccccc23)[C@H]1CCCO`, the Potency was 9.44 µM (active).

Take `Cc1ccc2[nH]c(C(=O)Nc3ccc(F)cc3)cc2c1`: the Potency entry was “inactive”.

For the compound `CC(NC(=O)c1ccc(NC(=O)c2ccco2)cc1)c1ccccc1` (stereo not drawn), the Potency result is “inactive”.

In the case of `CCn1cc(CN2CCC(N3CC(OCC4CC4)C34CCCCC4)CC2)cn1` (stereo not drawn), the Potency was 8.41 µM (active).

For the compound `Cc1ccc(-c2nnc(Nc3ccc(O)cc3)c3ccccc23)cc1S(=O)(=O)N1CCN(C)CC1`, the Potency is 6.68 µM (active).

As for `O=C1C2=C(Nc3ccccc3SC2c2ccco2)c2ccccc21` (stereo not drawn), the Potency is 4.73 µM (active).

Take `CC1(c2ccccc2)O[C@@H]2C[C@H]3[C@@H]4CCC5=CC(=O)C=C[C@]5(C)[C@@]4(F)[C@@H](O)C[C@]3(C)[C@]2(C(=O)CO)O1` (stereo partly drawn): the Potency was 4.73 µM (active).

Regarding `Cc1nccn1C1(C(=O)O)CCN(Cc2ccc(-c3ccn[nH]3)o2)CC1`, the Potency entry is “inactive”.

On to `Cc1cccc(C)c1-n1ncc(C(=O)NCCCN2CCC(C)CC2)c1C1CCN(C(=O)OC(C)(C)C)CC1`, for which the Potency is 15 µM (active).

Turning to `N#Cc1c2c(c(NCc3ccco3)n3c1nc1ccccc13)CCC2`, the Potency is 2.37 µM (active).

With `CCC(=O)N1CCc2cc(S(=O)(=O)CCC(=O)NCc3ccc(OC)cc3)ccc21`, the Potency result was “inactive”.

For `COc1ccc(NS(=O)(=O)c2cc(NC(=O)/C=C/c3cc(OC)c(OC)c(OC)c3)ccc2N2CCCCC2)cc1`, the Potency is 6.68 µM (active).

For the compound `O=C([C@@H]1C[C@H](Oc2cccnc2)CN1C(=O)NCCc1ccccc1)N1CCOCC1`, the Potency result was “inactive”.

Consider `Cc1ccc(OCC(=O)N2CCC(c3noc(-c4ccccn4)n3)C2)cc1` (stereo not drawn), for which the Potency entry was “inactive”.

Take `COc1ccc(CN2CC[C@H](c3nnc(-c4ccccc4F)o3)C2)cc1`: the Potency result was “inactive”.

Consider `COc1ccc([C@@]2(C(C)C)ON(c3ccccc3C(F)(F)F)C2=O)cc1`, for which the Potency is 4.22 µM (active).

Consider `CCOc1ccccc1NC(C)C(=O)Nc1cc(C(F)(F)F)ccc1N1CCOCC1` (stereo not drawn), for which the Potency was 2.66 µM (active).

With `CC(=O)N1CCc2cc(Br)cc(S(=O)(=O)N3CCCCC3)c21`, the Potency is 5.96 µM (active).

`Cc1cccc(OCCSc2nc3ccc(NC(=O)c4cccs4)cc3s2)c1`: the Potency was 9.44 µM (active).

As to `COc1ccc(C2C=C(c3ccccc3)Nc3nc(NS(=O)(=O)c4ccccc4)nn32)cc1` (stereo not drawn), the Potency entry is “inactive”.

For `O=C(Nc1ccc(Cl)cc1)c1cc2c(-c3ccccc3)nn(-c3ccccc3)c2s1`, the Potency was 2.37 µM (active).

On to `CC(=O)Nc1ccc(Nc2cc(C)nc(Nc3ccc(NC(C)=O)cc3)n2)cc1`, for which the Potency is 3.35 µM (active).

On to `O=C(CCS(=O)(=O)c1cc(Br)cc2c1N(C(=O)C1CC1)CC2)Nc1ccc(C(F)(F)F)cc1`, for which the Potency was 1.33 µM (active).

For `CN(C)c1cc(N2CCCC(NC(=O)NCc3ccccc3)C2)ncn1` (stereo not drawn), the Potency entry is “inactive”.

Regarding `CCN(CC)CCNC(=O)C12CCCC=C1N(Cc1ccccc1)C(=O)CC2` (stereo not drawn), the Potency is 8.41 µM (active).

For `CCC(=O)N1CCc2cc(Br)cc(S(=O)(=O)N3CCCC(C(=O)NC(C)(C)C)C3)c21` (stereo not drawn), the Potency is 3.35 µM (active).

With `O=C(c1ccc(F)cc1)N1CCC(c2nn(Cc3ccccc3)c(=O)[nH]2)CC1`, the Potency entry was “inactive”.

For `COc1cc(-c2nc(-c3ccccc3)c(-c3ccc(Br)cc3)[nH]2)cc(OC)c1O`, the Potency was 2.11 µM (active).

Consider `COC(=O)C1=C(C)N(c2ccc(OC)cc2)C(C)=C(C(=O)OC)C1c1ccccc1`, for which the Potency is 9.44 µM (active).
